Assay results: paper PMC7862700, “An all-to-all approach to the identification of sequence-specific readers for epigenetic DNA modifications on cytosine”

Legend:
Test in all cases: DAPPL (digital affinity profiling via proximity ligation, sequencing); 10 mM Tris-HCl pH 7.5, 50 mM NaCl, 1 mM DTT, 4% glycerol, room temperature, 30 min; GST-TFs on glutathione beads, 16-mer random dsDNA library, 0.1% formaldehyde crosslink after washing; high values mean tight binding
Conditions in all cases: protein: recombinant; tags: N-terminal GST; dsDNA, one strand shown
FLI1 = molecular target: T1, FLI1 (Homo sapiens, UniProt Q01543 1-452)
T1 sequence: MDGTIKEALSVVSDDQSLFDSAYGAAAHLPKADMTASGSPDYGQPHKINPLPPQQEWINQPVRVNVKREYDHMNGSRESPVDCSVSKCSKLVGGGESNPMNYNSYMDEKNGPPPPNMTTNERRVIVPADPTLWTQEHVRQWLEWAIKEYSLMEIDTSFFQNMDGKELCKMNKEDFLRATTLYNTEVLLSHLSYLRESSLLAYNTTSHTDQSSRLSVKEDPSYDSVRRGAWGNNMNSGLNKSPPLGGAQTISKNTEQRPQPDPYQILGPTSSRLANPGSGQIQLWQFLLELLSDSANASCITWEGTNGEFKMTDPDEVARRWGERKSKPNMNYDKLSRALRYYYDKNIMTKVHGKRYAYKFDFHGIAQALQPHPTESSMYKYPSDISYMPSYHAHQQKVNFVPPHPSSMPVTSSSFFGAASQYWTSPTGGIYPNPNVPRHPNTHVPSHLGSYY
Procedure, shortened: (§1)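 Pools were built from human transcription factors expressed in yeast as GST fusions, captured on glutathione beads and DNA-barcoded, along with a tag-only sample. Incubation with 200 nmole of a 16-mer random double-stranded DNA library lasted 30 min at room temperature in Tris/NaCl/DTT/glycerol buffer, and was followed by washing, 0.1% formaldehyde crosslinking, proximity ligation, PCR amplification and Illumina NextSeq500 sequencing. Binding signal is the quotient of each hexamer's read frequency for a factor and its frequency for the tag-only sample.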

ELK1 = molecular target: T2, ELK1 (Homo sapiens, UniProt P19419 1-428)
T2 sequence: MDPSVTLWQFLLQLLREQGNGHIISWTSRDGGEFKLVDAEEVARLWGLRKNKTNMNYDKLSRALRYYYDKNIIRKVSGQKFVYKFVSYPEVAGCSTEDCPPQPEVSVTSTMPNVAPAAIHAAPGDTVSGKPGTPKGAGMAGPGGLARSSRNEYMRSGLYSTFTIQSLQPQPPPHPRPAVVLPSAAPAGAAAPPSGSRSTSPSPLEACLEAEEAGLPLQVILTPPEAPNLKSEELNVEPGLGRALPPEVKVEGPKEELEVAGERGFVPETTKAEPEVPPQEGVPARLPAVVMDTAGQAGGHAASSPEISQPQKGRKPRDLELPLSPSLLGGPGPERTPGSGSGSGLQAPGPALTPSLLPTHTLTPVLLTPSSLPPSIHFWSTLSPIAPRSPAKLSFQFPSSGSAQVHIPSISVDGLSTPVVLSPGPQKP
Procedure, shortened: as §1

GABPA = molecular target: T3, GABPA (Homo sapiens, UniProt Q06546 1-454)
T3 sequence: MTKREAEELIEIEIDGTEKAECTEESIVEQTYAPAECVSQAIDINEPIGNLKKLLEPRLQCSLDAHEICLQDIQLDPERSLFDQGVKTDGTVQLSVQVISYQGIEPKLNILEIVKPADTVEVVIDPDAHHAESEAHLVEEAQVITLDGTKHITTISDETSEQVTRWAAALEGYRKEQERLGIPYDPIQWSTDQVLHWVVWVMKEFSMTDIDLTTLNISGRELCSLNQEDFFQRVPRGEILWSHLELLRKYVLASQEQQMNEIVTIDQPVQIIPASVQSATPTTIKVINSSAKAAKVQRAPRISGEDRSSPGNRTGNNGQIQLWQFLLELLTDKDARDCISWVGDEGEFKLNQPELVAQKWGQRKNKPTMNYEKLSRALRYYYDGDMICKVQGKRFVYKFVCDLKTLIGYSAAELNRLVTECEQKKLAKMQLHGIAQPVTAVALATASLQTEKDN
Procedure, shortened: as §1

ERG = molecular target: T4, ERG (Homo sapiens, UniProt P11308 1-479)
T4 sequence: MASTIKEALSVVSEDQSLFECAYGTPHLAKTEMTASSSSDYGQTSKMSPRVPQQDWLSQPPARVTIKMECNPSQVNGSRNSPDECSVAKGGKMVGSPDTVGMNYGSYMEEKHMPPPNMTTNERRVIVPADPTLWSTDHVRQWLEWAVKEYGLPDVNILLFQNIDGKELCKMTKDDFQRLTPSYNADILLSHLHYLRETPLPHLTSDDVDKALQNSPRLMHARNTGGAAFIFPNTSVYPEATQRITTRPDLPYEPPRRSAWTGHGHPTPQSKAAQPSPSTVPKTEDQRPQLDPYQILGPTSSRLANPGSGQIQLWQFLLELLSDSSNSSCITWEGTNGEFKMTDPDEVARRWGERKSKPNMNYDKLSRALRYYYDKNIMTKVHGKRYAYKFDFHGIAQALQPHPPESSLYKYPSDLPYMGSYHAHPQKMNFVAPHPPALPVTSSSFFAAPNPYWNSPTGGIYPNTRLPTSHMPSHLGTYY
Procedure, shortened: as §1

ELF1 = ELF1 (Homo sapiens, UniProt P32519 1-619)
Chain of ELF1 (P32519 whole entry): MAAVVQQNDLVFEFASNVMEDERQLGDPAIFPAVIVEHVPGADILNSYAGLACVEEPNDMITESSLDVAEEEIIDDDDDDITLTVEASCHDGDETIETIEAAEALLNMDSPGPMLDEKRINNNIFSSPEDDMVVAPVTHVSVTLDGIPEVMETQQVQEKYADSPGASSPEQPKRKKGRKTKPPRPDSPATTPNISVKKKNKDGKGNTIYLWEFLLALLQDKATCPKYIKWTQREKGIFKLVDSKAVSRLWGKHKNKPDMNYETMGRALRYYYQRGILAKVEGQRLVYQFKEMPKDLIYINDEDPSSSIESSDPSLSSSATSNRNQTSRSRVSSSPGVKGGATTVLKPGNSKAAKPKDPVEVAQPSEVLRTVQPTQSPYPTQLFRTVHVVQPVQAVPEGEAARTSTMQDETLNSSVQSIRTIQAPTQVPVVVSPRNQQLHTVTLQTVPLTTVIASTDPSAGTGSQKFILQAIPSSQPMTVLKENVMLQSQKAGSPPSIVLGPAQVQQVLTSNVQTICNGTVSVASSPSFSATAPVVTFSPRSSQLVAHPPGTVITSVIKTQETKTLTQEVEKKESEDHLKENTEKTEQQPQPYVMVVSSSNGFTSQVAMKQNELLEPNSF
Procedure, shortened: as §1

EHF = molecular target: T5, EHF (Homo sapiens, UniProt Q9NZC4 1-300)
T5 sequence: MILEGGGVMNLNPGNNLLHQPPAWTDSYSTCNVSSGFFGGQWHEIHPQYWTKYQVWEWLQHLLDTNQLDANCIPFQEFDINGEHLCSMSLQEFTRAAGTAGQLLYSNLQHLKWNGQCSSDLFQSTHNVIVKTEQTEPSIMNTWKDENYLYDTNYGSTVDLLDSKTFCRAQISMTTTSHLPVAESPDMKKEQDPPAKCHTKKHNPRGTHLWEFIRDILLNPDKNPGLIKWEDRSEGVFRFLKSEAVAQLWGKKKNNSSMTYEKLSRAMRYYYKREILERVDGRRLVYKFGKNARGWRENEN
Procedure, shortened: as §1

SPI1 = SPI1 (Homo sapiens, UniProt P17947 1-270)
Procedure, shortened: as §1

SPIB = SPIB (Homo sapiens, UniProt Q01892 1-262)
Chain of SPIB (Q01892 whole entry): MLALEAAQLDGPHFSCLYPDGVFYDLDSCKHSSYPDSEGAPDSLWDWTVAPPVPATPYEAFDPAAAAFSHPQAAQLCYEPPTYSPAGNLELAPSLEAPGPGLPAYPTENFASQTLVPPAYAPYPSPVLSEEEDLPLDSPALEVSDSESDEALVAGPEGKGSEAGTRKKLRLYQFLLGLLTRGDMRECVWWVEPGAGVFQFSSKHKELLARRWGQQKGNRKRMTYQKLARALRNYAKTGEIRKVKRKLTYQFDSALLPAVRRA
Procedure, shortened: as §1

ELK3 = molecular target: T6, ELK3 (Homo sapiens, UniProt P41970 1-407)
T6 sequence: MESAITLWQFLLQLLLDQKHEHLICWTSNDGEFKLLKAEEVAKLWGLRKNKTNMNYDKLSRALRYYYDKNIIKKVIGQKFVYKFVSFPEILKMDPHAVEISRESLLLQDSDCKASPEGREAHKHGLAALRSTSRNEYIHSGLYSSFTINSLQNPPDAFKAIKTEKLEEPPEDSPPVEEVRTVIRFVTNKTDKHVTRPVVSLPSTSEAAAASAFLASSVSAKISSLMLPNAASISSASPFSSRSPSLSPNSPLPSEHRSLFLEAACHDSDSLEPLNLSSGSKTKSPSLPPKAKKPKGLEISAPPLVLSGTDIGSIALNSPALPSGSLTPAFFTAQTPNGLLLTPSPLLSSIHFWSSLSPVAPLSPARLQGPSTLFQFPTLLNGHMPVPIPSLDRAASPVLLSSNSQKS
Procedure, shortened: as §1

GCTTCT
binding signal (FLI1): 1.41 fold enrichment (6-mer frequency, TF over GST control)
binding signal (ELK1): 1.49 fold enrichment (6-mer frequency, TF over GST control)
binding signal (GABPA): 1.53 fold enrichment (6-mer frequency, TF over GST control)
binding signal (ERG): 1.44 fold enrichment (6-mer frequency, TF over GST control)
binding signal (ELF1): 1.59 fold enrichment (6-mer frequency, TF over GST control)
binding signal (EHF): 1.52 fold enrichment (6-mer frequency, TF over GST control)
binding signal (SPI1): 1.43 fold enrichment (6-mer frequency, TF over GST control)
binding signal (SPIB): 1.51 fold enrichment (6-mer frequency, TF over GST control)
binding signal (ELK3): 1.61 fold enrichment (6-mer frequency, TF over GST control)

TCACTG
binding signal (FLI1): 1.21 fold enrichment (6-mer frequency, TF over GST control)
binding signal (ELK1): 1.16 fold enrichment (6-mer frequency, TF over GST control)
binding signal (GABPA): 1.22 fold enrichment (6-mer frequency, TF over GST control)
binding signal (ERG): 1.27 fold enrichment (6-mer frequency, TF over GST control)
binding signal (ELF1): 1.26 fold enrichment (6-mer frequency, TF over GST control)
binding signal (EHF): 1.18 fold enrichment (6-mer frequency, TF over GST control)
binding signal (SPI1): 1.15 fold enrichment (6-mer frequency, TF over GST control)
binding signal (SPIB): 1.3 fold enrichment (6-mer frequency, TF over GST control)
binding signal (ELK3): 1.2 fold enrichment (6-mer frequency, TF over GST control)

TCCCCT
binding signal (FLI1): 1.59 fold enrichment (6-mer frequency, TF over GST control)
binding signal (ELK1): 1.66 fold enrichment (6-mer frequency, TF over GST control)
binding signal (GABPA): 1.61 fold enrichment (6-mer frequency, TF over GST control)
binding signal (ERG): 1.72 fold enrichment (6-mer frequency, TF over GST control)
binding signal (ELF1): 1.74 fold enrichment (6-mer frequency, TF over GST control)
binding signal (EHF): 1.67 fold enrichment (6-mer frequency, TF over GST control)
binding signal (SPI1): 2.29 fold enrichment (6-mer frequency, TF over GST control)
binding signal (SPIB): 1.8 fold enrichment (6-mer frequency, TF over GST control)
binding signal (ELK3): 1.86 fold enrichment (6-mer frequency, TF over GST control)

CCGTTC
binding signal (FLI1): 1.32 fold enrichment (6-mer frequency, TF over GST control)
binding signal (ELK1): 1.38 fold enrichment (6-mer frequency, TF over GST control)
binding signal (GABPA): 1.39 fold enrichment (6-mer frequency, TF over GST control)
binding signal (ERG): 1.38 fold enrichment (6-mer frequency, TF over GST control)
binding signal (ELF1): 1.46 fold enrichment (6-mer frequency, TF over GST control)
binding signal (EHF): 1.5 fold enrichment (6-mer frequency, TF over GST control)
binding signal (SPI1): 1.39 fold enrichment (6-mer frequency, TF over GST control)
binding signal (SPIB): 1.47 fold enrichment (6-mer frequency, TF over GST control)
binding signal (ELK3): 1.4 fold enrichment (6-mer frequency, TF over GST control)

TCTGCA
binding signal (FLI1): 1.42 fold enrichment (6-mer frequency, TF over GST control)
binding signal (ELK1): 1.4 fold enrichment (6-mer frequency, TF over GST control)
binding signal (GABPA): 1.31 fold enrichment (6-mer frequency, TF over GST control)
binding signal (ERG): 1.25 fold enrichment (6-mer frequency, TF over GST control)
binding signal (ELF1): 1.3 fold enrichment (6-mer frequency, TF over GST control)
binding signal (EHF): 1.27 fold enrichment (6-mer frequency, TF over GST control)
binding signal (SPI1): 1.33 fold enrichment (6-mer frequency, TF over GST control)
binding signal (SPIB): 1.41 fold enrichment (6-mer frequency, TF over GST control)
binding signal (ELK3): 1.48 fold enrichment (6-mer frequency, TF over GST control)

TAAATG
binding signal (FLI1): 1.22 fold enrichment (6-mer frequency, TF over GST control)
binding signal (ELK1): 1.21 fold enrichment (6-mer frequency, TF over GST control)
binding signal (GABPA): 1.34 fold enrichment (6-mer frequency, TF over GST control)
binding signal (ERG): 1.27 fold enrichment (6-mer frequency, TF over GST control)
binding signal (ELF1): 1.34 fold enrichment (6-mer frequency, TF over GST control)
binding signal (EHF): 1.27 fold enrichment (6-mer frequency, TF over GST control)
binding signal (SPI1): 1.36 fold enrichment (6-mer frequency, TF over GST control)
binding signal (SPIB): 1.35 fold enrichment (6-mer frequency, TF over GST control)
binding signal (ELK3): 1.29 fold enrichment (6-mer frequency, TF over GST control)

ACTCCG
binding signal (FLI1): 1.48 fold enrichment (6-mer frequency, TF over GST control)
binding signal (ELK1): 1.5 fold enrichment (6-mer frequency, TF over GST control)
binding signal (GABPA): 1.58 fold enrichment (6-mer frequency, TF over GST control)
binding signal (ERG): 1.43 fold enrichment (6-mer frequency, TF over GST control)
binding signal (ELF1): 1.48 fold enrichment (6-mer frequency, TF over GST control)
binding signal (EHF): 1.42 fold enrichment (6-mer frequency, TF over GST control)
binding signal (SPI1): 1.45 fold enrichment (6-mer frequency, TF over GST control)
binding signal (SPIB): 1.44 fold enrichment (6-mer frequency, TF over GST control)
binding signal (ELK3): 1.56 fold enrichment (6-mer frequency, TF over GST control)

AGTGCT
binding signal (FLI1): 1.47 fold enrichment (6-mer frequency, TF over GST control)
binding signal (ELK1): 1.36 fold enrichment (6-mer frequency, TF over GST control)
binding signal (GABPA): 1.29 fold enrichment (6-mer frequency, TF over GST control)
binding signal (ERG): 1.37 fold enrichment (6-mer frequency, TF over GST control)
binding signal (ELF1): 1.4 fold enrichment (6-mer frequency, TF over GST control)
binding signal (EHF): 1.4 fold enrichment (6-mer frequency, TF over GST control)
binding signal (SPI1): 1.91 fold enrichment (6-mer frequency, TF over GST control)
binding signal (SPIB): 1.53 fold enrichment (6-mer frequency, TF over GST control)
binding signal (ELK3): 1.59 fold enrichment (6-mer frequency, TF over GST control)
